{"source": "the OligoGym collection"}
{"molecular_target": "MRPS24", "experiment": "pooled miR-30 sensor sort-seq; sequence = guide strand", "conditions": "shRNA"}
{"sequence": "TAAAAGTAGGACAGCAAAGTTT", "sensor-assay potency score (higher = more potent)": -1.12}
{"sequence": "TAGGACAGCAAAGTTTCACTGT", "sensor-assay potency score (higher = more potent)": 0.628}
{"sequence": "TTGGAGGTGGAGTCGCACAGGA", "sensor-assay potency score (higher = more potent)": -0.602}
{"sequence": "TACTTGTGTGGAGACAACTGCC", "sensor-assay potency score (higher = more potent)": -0.594}
{"sequence": "TAAAACCAGCTGGTCAGCCAGG", "sensor-assay potency score (higher = more potent)": -1.47}
{"sequence": "AAGGAAAACATCCTCCACCGTT", "sensor-assay potency score (higher = more potent)": -0.646}
{"sequence": "TTGTGTGGAGACAACTGCCTCA", "sensor-assay potency score (higher = more potent)": -0.151}
{"sequence": "TGTGCAGCGACAGCCAGCCTTT", "sensor-assay potency score (higher = more potent)": -0.931}
{"sequence": "TTCACTGTAGCCCACGAGGAAG", "sensor-assay potency score (higher = more potent)": -1.08}
{"sequence": "TAGGTCACCGGCTTGTCCCCCT", "sensor-assay potency score (higher = more potent)": 0.167}
{"sequence": "TTTGTAAAAGTAGGACAGCAAA", "sensor-assay potency score (higher = more potent)": -1.45}
{"sequence": "TACCCCACATGAACTTGCGAAG", "sensor-assay potency score (higher = more potent)": -1.43}
{"molecular_target": "MRS2", "experiment": "pooled miR-30 sensor sort-seq; sequence = guide strand", "conditions": "shRNA"}
{"sequence": "TAAACCGGTGCACTTCACCTGC", "sensor-assay potency score (higher = more potent)": -0.316}
{"sequence": "TAATATCAGAAGACACTCTGGA", "sensor-assay potency score (higher = more potent)": 0.725}
{"sequence": "TTAATATCTGTTTCTAACTCTG", "sensor-assay potency score (higher = more potent)": 0.197}
{"sequence": "TTGATACACAGAGCTCTTCTAG", "sensor-assay potency score (higher = more potent)": -0.709}
{"sequence": "TGTGATACTCATTACATGCTGA", "sensor-assay potency score (higher = more potent)": 0.129}
{"sequence": "TGAATCATCAATCAGCACCCTA", "sensor-assay potency score (higher = more potent)": -0.284}
{"sequence": "TTTGTCACAGTAAATACTGGGG", "sensor-assay potency score (higher = more potent)": 0.152}
{"sequence": "TAATATCTGTTTCTAACTCTGA", "sensor-assay potency score (higher = more potent)": -0.212}
{"sequence": "TACACAGAGCTCTTCTAGCAAC", "sensor-assay potency score (higher = more potent)": -1.3}
{"sequence": "TAGCAACTCTTCCTCATCCAAG", "sensor-assay potency score (higher = more potent)": -1}
{"sequence": "TTCCATGCTTCTATCTGCCAGA", "sensor-assay potency score (higher = more potent)": -0.489}
{"molecular_target": "MST4", "experiment": "pooled miR-30 sensor sort-seq; sequence = guide strand", "conditions": "shRNA"}
{"sequence": "TAAAATTGCCTCTTCTACCTAA", "sensor-assay potency score (higher = more potent)": 0.733}
{"sequence": "TATAGGACAATTTATTACCATG", "sensor-assay potency score (higher = more potent)": -1.23}
{"sequence": "TAATATTTGACAATTACTCAGA", "sensor-assay potency score (higher = more potent)": -0.142}
{"sequence": "TTTGTGAACAGTTCTTCTGGAT", "sensor-assay potency score (higher = more potent)": 0.425}
{"sequence": "TAGTTTAATAGCTTCTTCCAAA", "sensor-assay potency score (higher = more potent)": -1.19}
{"sequence": "TATTTTGTTACATATGAGCTGT", "sensor-assay potency score (higher = more potent)": -0.0518}
{"sequence": "TAAACTGTAATTGTGTTTCAGT", "sensor-assay potency score (higher = more potent)": 0.0353}
{"sequence": "TTATCATAGACAAACAACTCAG", "sensor-assay potency score (higher = more potent)": -0.749}
{"sequence": "TTTAATAGCAACGACTTGCTGG", "sensor-assay potency score (higher = more potent)": 0.885}
{"sequence": "TTGCTTTAAATTTCTAACCATG", "sensor-assay potency score (higher = more potent)": -1.11}
{"sequence": "TTCAACATTACCAAACACCTAT", "sensor-assay potency score (higher = more potent)": -0.0444}
{"sequence": "TATCATAGACAAACAACTCAGG", "sensor-assay potency score (higher = more potent)": -0.251}
{"molecular_target": "MTDH", "experiment": "pooled miR-30 sensor sort-seq; sequence = guide strand", "conditions": "shRNA"}
{"sequence": "TTGCTTACTAATCTGTAGGCAA", "sensor-assay potency score (higher = more potent)": -0.352}
{"sequence": "TTCTTCTGTTCCTCGCTCCGGA", "sensor-assay potency score (higher = more potent)": -0.0167}
{"sequence": "TTCTCGGACAGTTTCTTCCGGT", "sensor-assay potency score (higher = more potent)": -0.0604}
{"sequence": "TATTCTTCTTGGAACCAACAGG", "sensor-assay potency score (higher = more potent)": -0.744}
{"sequence": "TAAATTAAGATCGTTCTTGTTC", "sensor-assay potency score (higher = more potent)": 0.14}
